Eight compounds from PubChem BioAssay (Tox21) can be followed below.

Structures are written as SMILES. A number with no mark means an inactive call. Inconclusive results are not listed. Active and inactive are the calls of the source. Unless noted, calls come from the whole dose curve; as a rule, active = well fitted curve in the direction sought with a large enough effect in the repeat runs; inconclusive = weak or mixed curves; inactive = no such curve, though single readings can be large; an effect the other way counts as inactive or inconclusive.

Experiment [1] in a line: Human pregnane X receptor (PXR) small molecule agonists, qHTS cell viability counter screen (AID 1346977). Note: nearly all actives have a fitted effect of over 50% in size. A digest of the protocol: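 Tox21 qHTS format; PXR-Luc HepG2, 2,000/well, charcoal-stripped FBS 5%. Cpd exposure 24hr. Read: CellTiter-Fluor fluorescence, multiplexed with luciferase.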
Background: qHTS replaces the single test concentration by a dilution series.

The nature of experiment [2]: Caspase-3/7 induction in HepG2 cells by small molecules, qHTS assay (AID 1346978). Note: nearly all actives have a fitted effect of over 15% in size. In short, it runs like this: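 Wild-type HepG2 cells, 2,000/well, settled 5 hr at 37 C and 5% CO2, then compound-treated for 17 hr; caspase-3/7 activity read by luminescent Caspase-Glo 3/7 after 30 min at room temperature.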
Experiment [3] in a line: Caspase-3/7 induction in CHO-K1 cells by small molecules, qHTS assay (AID 1346980). Note: nearly all actives have a fitted effect of over 15% in size. A digest of the protocol:
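Wild-type CHO-K1 cells exposed to compounds for 17hr at 37 C, 5% CO2. Caspase-3/7 activity then measured by Caspase-Glo 3/7 luminescence after 30min at room temperature.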

Experiment [4] can be described thus: Caspase-3/7 induction in HepG2 cells by small molecules, qHTS cell viability counter screen (AID 1346981). Note: series mostly up to about 92 µM; nearly all actives have a fitted effect of over 30% in size. In short, it runs like this:
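Counter screen for cytotoxicity: HepG2 exposed 16 hr to compounds, then CellTiter-Fluor viability signal (fluorescence, 1 hr reagent incubation).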

For experiment [5], the target named is Nuclear receptor subfamily 1 group I member 2 (Homo sapiens) (UniProt O75469). In words: Human pregnane X receptor (PXR) small molecule agonists, qHTS assay (AID 1346982). Note: nearly all actives have a fitted effect of over 35% in size. Note: potency is the fitted concentration of half-maximal effect. A digest of the protocol: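 Luminescence (ONE-Glo, 30 min RT) after 24 hr compound exposure of PXR-Luc HepG2 cells; cells rested 5 hr post-plating in 5% charcoal-stripped FBS medium.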
Nuclear receptor subfamily 1 group I member 2 (Homo sapiens), sequence (O75469 whole entry, looked up): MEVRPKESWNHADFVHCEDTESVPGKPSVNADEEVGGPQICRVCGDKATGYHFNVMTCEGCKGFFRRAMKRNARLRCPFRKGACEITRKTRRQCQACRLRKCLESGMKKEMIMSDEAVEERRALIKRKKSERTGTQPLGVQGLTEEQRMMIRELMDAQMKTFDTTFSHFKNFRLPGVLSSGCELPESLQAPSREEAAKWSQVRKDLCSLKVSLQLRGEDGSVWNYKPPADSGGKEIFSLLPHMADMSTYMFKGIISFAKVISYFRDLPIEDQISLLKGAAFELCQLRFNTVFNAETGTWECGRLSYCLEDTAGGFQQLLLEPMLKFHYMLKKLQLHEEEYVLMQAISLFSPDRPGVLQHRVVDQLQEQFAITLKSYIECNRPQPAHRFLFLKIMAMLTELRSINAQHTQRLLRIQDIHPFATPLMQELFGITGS
The target of experiment [6] is Nuclear receptor subfamily 1 group I member 2 (Rattus norvegicus) (UniProt Q9R1A7). In words: Rat pregnane X receptor (rPXR) activation by small molecules, qHTS assay (AID 1346983). Note: nearly all actives have a fitted effect of over 20% in size. The following applies: rPXR luciferase reporter cells, One-Glo luminescence, 24 h; hits give high values. A digest of the protocol:
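Cell-based rPXR activation assay: rPXR cells, 2,000 per well, rested 5hr at 37 C, then exposed to compounds in DMSO for 24 hr at 37 C. Luciferase activity read by One-Glo luminescence after 30 min at room temperature.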

Experiment [7] deals with Nuclear receptor subfamily 1 group I member 2 (Homo sapiens) (UniProt O75469). In words: CYP3A4 induction through human pregnane X receptor (PXR) by small molecules, qHTS assay (AID 1346984). Note: nearly all actives have a fitted effect of over 40% in size. A digest of the protocol:
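DPX-2 reporter cells; 24h cpd, 37C; Luciferin-IPA 3uM final x3h; One-Glo 30 min RT; lumi read.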

The target of experiment [8] is Acetylcholinesterase (Homo sapiens) (UniProt P22303). In words: Acetylcholinesterase (AChE) small molecule antagonists: enzyme-based qHTS assay (AID 1347397; calls by dose curve; note: nearly all actives have a fitted effect of over 55% in size). The note with it: Potency: AChE enzyme activity inhibition; outcome: AChE enzyme activity inhibition. In short, it runs like this: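 Enzyme inhibition was scored from DTNB-detected thiocholine formed by recombinant human AChE acting on acetylthiocholine. The 30 min compound preincubation and 10 min substrate reaction were both run at room temperature, with DMSO as vehicle control.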
Acetylcholinesterase (Homo sapiens), sequence (P22303 whole entry, looked up): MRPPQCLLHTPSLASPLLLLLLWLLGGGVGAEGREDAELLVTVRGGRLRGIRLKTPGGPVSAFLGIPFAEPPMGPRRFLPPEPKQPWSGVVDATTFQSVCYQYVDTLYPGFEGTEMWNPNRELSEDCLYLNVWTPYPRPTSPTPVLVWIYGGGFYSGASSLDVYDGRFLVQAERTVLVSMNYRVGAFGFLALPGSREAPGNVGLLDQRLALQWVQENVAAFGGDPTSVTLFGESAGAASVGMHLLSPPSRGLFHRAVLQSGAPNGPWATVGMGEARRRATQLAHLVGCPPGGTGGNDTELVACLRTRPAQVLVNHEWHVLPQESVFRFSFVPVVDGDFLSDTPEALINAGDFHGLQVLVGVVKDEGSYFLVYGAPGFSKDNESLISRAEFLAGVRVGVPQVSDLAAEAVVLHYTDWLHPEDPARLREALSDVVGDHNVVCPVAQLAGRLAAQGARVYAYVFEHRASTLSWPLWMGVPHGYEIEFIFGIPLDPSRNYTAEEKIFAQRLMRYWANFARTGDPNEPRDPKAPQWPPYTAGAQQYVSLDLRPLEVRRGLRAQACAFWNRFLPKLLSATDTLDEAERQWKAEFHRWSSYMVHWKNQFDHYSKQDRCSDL

For experiment [9] the target is unchanged. Nature of the experiment: Acetylcholinesterase (AChE) small molecule antagonists: fluorescence cell-based qHTS assay (AID 1347398; calls by dose curve; note: nearly all actives have a fitted effect of over 50% in size). The note with it: Potency: AChE activity; outcome: AChE activity. In short, it runs like this: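 Endogenous acetylcholinesterase of SH-SY5Y neuroblastoma cells is measured in situ. After overnight attachment and 30 min compound exposure, cells receive acetylthiocholine and Thiolite Green; fluorescence is read after 40 min at room temperature.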

The target is the same in experiment [10]. Nature of the experiment: Acetylcholinesterase (AChE) small molecule antagonists: enzyme-based qHTS assay with human liver microsomes (AID 1347399; calls by dose curve; note: nearly all actives have a fitted effect of over 60% in size). The following applies: Potency: qHTS inhibition; outcome: qHTS inhibition. A digest of the protocol:
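Recombinant human AChE (50 mU/mL in the enzyme mix) and human liver microsomes (0.25 mg/mL final) were preincubated with compound and NADPH (0.25 mg/mL final) for 30 min at 37 C. Acetylthiocholine/DTNB was then added; thiocholine was read colorimetrically after 10 min at room temperature.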

Experiment [11] deals with Cytochrome P450 2D6 (Homo sapiens) (UniProt P10635). Nature of the experiment: Cytochrome P450 Family 2 Subfamily D Member 6 (CYP2D6) small molecule antagonists: luciferase reporter qHTS assay (AID 1671196). Note: nearly all actives have a fitted effect of over 50% in size. Note: potency is the fitted concentration of half-maximal effect. In short, it runs like this:
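Inhibition of CYP2D6 was gauged by loss of luminescence, since light produced tracks the luciferin generated from a proluciferin substrate. A 10 min room-temperature preincubation preceded 1 h NADPH-supported turnover.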
Background: In a reporter assay the amount or activity of a reporter protein is the signal.

Experiment [12] has as its target Cytochrome P450 2C19 (Homo sapiens) (UniProt P33261). Nature of the experiment: Cytochrome P450 Family 2 Subfamily C Member 19 (CYP2C19) small molecule antagonists: luciferase reporter qHTS assay (AID 1671197). Note: nearly all actives have a fitted effect of over 65% in size. Note: potency is the fitted concentration of half-maximal effect. In short, it runs like this: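 Luminescent readout of CYP2C19 activity: luciferin product detected 20 min after adding detection reagent. Before that, compound and enzyme-substrate mix preincubated 10 min at room temperature; NADPH-regenerating system started a 1 h, 37C reaction. Ketoconazole as positive control.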

Experiment [13] addresses Cytochrome P450 1A2 (Homo sapiens) (UniProt P05177). Nature of the experiment: Cytochrome P450 Family 1 Subfamily A Member 2 (CYP1A2) small molecule antagonists: luciferase reporter qHTS assay (AID 1671199). Note: nearly all actives have a fitted effect of over 50% in size. Note: potency is the fitted concentration of half-maximal effect. A digest of the protocol: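 Signal from luciferin formed by CYP1A2 from a proluciferin substrate is read as luminescence, expressed in relative luminescence units. Compounds sit with enzyme 10 min, NADPH-driven reaction runs 1 h, all at room temperature.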

The target of experiment [14] is Voltage-gated inwardly rectifying potassium channel KCNH2 (Homo sapiens) (UniProt Q12809). Nature of the experiment: Human Ether-a-go-go-Related Gene (hERG) channel small molecule antagonists: fluorescence cell-based qHTS assay (AID 1671200). In short, it runs like this: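 Kinetic two-minute fluorescence traces, sampled at 1 s, were collected following thallium stimulus of U2OS cells (1000 per well) that had been cultured overnight at 37 C and loaded with FluxOR II.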
Voltage-gated inwardly rectifying potassium channel KCNH2 (Homo sapiens), sequence (Q12809 whole entry, looked up): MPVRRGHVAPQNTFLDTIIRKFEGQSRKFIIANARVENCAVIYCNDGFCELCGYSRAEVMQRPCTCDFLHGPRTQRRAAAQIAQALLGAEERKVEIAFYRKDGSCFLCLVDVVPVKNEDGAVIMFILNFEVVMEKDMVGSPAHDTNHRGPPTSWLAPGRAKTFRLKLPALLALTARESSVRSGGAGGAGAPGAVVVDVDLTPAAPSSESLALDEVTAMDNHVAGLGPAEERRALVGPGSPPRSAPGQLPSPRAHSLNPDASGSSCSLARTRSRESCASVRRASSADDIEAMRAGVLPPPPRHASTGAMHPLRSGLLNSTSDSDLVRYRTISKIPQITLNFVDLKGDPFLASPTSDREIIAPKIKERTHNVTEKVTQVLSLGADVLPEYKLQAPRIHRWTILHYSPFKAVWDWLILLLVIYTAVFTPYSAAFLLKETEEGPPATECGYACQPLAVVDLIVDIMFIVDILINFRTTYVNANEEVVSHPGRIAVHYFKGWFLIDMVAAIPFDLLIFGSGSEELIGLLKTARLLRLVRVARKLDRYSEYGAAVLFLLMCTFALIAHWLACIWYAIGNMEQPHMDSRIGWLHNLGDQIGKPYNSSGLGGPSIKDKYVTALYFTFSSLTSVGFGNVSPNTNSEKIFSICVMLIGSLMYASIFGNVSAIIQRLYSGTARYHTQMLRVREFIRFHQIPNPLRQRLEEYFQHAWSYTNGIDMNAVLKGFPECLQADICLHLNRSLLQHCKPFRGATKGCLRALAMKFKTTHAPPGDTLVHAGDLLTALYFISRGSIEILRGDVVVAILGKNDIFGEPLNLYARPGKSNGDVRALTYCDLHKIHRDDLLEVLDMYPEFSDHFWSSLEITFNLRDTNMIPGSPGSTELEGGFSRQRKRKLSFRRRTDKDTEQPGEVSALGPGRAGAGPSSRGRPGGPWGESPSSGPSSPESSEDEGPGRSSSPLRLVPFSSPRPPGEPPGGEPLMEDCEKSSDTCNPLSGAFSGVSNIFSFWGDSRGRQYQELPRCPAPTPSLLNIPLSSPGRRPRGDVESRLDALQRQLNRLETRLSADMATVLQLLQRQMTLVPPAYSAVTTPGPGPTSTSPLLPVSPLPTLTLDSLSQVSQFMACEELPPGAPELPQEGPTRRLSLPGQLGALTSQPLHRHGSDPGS
(In general: hERG is a cardiac potassium channel; its block is linked to QT prolongation.)

Experiment [15] addresses Cytochrome P450 3A4 (Homo sapiens) (UniProt P08684). Nature of the experiment: Cytochrome P450 Family 3 Subfamily A Member 4 (CYP3A4) small molecule antagonists: luciferase reporter qHTS assay (AID 1671201). Note: nearly all actives have a fitted effect of over 50% in size. Note: potency is the fitted concentration of half-maximal effect. In short, it runs like this: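 Proluciferin-to-luciferin conversion by CYP3A4, NADPH-regenerated, 1 h RT; luminescence read as RLU. Ketoconazole as control.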
Experiment [16] is described as follows: Caspase-3/7 induction in CHO-K1 cells by small molecules, qHTS cell viability counter screen (AID 1346979). Note: nearly all actives have a fitted effect of over 35% in size. A digest of the protocol:
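CellTiter-Fluor viability check, qHTS format: wild-type CHO-K1, 16hr compound treatment, 1hr reagent incubation, fluorescence read.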

Experiment [17] has as its target Cytochrome P450 2C9 (Homo sapiens) (UniProt P11712). In words: Cytochrome P450 Family 2 Subfamily C Member 9 (CYP2C9) small molecule antagonists: luciferase reporter qHTS assay (AID 1671198). Note: nearly all actives have a fitted effect of over 50% in size. Note: potency is the fitted concentration of half-maximal effect. In short, it runs like this: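 P450-Glo proluciferin substrate with CYP2C9 enzyme; 10 min RT preincubation, then NADPH regeneration 1 h at 37C; luciferin detection reagent 20 min RT, luminescence in relative luminescence units.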

For experiment [18], the target named is Nuclear receptor subfamily 1 group I member 2 (Homo sapiens) (UniProt O75469). In words: Human pregnane X receptor (PXR) activation by small molecules, qHTS assay (AID 1346985). Note: nearly all actives have a fitted effect of over 40% in size. A digest of the protocol:
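DPX-2 cells (HepG2 co-transfected with a PXR response element and a CYP3A4-promoter luciferase construct) were seeded at 2,000 per well, rested 5 hr at 37C, then exposed to DMSO-dissolved compounds for 24 hr. Activation was read as luciferase luminescence.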

In experiment [19] the target is Acetylcholinesterase (Homo sapiens) (UniProt P22303). Nature of the experiment: Acetylcholinesterase (AChE) small molecule antagonists: colormetric cell-based qHTS assay (AID 1347395; calls by dose curve; note: nearly all actives have a fitted effect of over 30% in size). In short, it runs like this:
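AChE inhibition read colorimetrically via DTNB–thiocholine in SH-SY5Y cells. Compound 30 min, substrate 90 min, both 37 C.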
% is set by controls: 0 for no effect and ±100 for the full control effect.

Cytochrome P450 2D6 (Homo sapiens), sequence (P10635 whole entry, looked up): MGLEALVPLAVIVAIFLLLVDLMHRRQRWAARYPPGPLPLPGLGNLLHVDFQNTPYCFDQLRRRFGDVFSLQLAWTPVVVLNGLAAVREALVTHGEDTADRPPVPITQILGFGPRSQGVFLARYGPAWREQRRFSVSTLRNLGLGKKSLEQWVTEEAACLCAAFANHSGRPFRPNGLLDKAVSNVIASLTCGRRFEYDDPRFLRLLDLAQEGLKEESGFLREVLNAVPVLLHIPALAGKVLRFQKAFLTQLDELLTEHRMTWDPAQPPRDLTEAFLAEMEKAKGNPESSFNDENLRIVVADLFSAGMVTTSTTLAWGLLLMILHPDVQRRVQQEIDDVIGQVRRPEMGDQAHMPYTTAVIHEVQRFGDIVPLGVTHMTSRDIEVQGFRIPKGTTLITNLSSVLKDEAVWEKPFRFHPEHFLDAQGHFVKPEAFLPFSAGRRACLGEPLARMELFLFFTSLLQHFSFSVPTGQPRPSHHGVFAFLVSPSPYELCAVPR
Cytochrome P450 2C19 (Homo sapiens), sequence (P33261 whole entry, looked up): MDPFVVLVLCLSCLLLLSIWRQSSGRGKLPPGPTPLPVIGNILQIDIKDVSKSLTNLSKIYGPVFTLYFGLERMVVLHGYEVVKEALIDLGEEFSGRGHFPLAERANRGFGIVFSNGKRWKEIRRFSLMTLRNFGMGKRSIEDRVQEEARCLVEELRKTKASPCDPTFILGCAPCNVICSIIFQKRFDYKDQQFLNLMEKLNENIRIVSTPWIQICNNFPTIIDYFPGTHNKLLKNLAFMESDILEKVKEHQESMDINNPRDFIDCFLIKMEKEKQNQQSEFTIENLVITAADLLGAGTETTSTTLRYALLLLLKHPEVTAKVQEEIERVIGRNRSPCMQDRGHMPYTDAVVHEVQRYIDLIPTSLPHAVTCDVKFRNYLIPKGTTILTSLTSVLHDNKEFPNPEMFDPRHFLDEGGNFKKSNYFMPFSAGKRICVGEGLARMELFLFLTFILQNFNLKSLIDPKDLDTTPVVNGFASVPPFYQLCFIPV
Cytochrome P450 1A2 (Homo sapiens), sequence (P05177 whole entry, looked up): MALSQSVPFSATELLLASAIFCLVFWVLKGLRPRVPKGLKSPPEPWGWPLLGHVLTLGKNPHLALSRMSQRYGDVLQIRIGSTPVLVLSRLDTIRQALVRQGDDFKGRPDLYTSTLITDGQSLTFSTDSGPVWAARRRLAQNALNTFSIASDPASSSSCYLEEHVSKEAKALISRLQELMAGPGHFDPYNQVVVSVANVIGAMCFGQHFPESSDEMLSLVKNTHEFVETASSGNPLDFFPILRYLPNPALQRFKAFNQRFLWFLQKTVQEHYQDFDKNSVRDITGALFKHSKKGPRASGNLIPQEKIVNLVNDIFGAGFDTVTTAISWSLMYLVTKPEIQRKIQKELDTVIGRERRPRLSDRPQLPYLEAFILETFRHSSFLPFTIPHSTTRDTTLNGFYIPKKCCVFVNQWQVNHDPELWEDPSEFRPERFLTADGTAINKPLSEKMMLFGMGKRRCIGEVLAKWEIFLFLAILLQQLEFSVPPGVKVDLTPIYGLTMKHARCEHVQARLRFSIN
Cytochrome P450 2C9 (Homo sapiens), sequence (P11712 whole entry, looked up): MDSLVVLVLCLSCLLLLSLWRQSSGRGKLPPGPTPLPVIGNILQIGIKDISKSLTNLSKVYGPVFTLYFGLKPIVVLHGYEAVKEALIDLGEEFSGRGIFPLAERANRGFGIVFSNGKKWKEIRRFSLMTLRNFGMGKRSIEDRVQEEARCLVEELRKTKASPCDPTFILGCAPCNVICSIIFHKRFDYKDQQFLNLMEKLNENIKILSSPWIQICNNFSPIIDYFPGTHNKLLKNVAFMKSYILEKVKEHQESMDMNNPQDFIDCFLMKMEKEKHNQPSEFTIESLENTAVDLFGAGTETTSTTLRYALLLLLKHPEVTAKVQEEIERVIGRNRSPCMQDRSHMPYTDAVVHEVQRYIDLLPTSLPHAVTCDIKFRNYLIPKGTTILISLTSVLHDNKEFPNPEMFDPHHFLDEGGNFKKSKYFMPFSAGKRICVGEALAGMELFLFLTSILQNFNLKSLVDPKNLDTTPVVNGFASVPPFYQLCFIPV
Cytochrome P450 3A4 (Homo sapiens), sequence (P08684 whole entry, looked up): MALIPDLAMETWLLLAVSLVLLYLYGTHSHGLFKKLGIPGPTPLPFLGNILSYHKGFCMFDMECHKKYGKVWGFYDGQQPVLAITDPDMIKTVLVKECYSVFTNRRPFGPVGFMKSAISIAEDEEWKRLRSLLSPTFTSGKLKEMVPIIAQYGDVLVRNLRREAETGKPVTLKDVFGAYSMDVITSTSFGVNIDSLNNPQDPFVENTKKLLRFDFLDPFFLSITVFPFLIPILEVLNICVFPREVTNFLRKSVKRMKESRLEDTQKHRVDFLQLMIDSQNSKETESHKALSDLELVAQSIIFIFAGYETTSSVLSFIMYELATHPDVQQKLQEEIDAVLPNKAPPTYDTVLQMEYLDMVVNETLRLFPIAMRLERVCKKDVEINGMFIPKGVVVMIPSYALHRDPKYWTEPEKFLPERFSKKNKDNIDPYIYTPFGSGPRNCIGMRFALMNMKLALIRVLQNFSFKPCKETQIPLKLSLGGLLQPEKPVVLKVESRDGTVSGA

With `CN1C(=O)CN=C(c2ccccc2)c2cc([N+](=O)[O-])ccc21`, the Potency result in experiment [1], in [2], in [3], in [4], in [5] and in experiment [8] was “inactive” throughout. In addition, the Potency entry in experiment [9], in experiment [10], in experiment [11], in [12], in [13] and in experiment [14] was “inactive” throughout. Besides, in experiment [15], the Potency result was “inactive”. For the same compound, the max activation in experiment [6] was 8.45%. In addition, the call in experiment [7] was inactive.

On to `Nc1ccc2c(c1)Cc1ccccc1-2`, for which the Potency result in experiment [1], in experiment [2], in experiment [16], in experiment [3], in experiment [8] and in experiment [9] was “inactive” each time. Besides, the Potency entry in experiment [10] and in [14] was “inactive” throughout. Further, the Potency in [5] is 27.1 µM (active); in experiment [11] it was 62.9 µM (active); in [12] it was 8.88 µM (active); in [17], 15.8 µM (active); in [13], 1.25 µM (active); in [15], 14.1 µM (active).

`CC(Cc1ccccc1)NCc1ccccc1Cl` (centres undefined): the Potency entry in experiment [1], in experiment [2], in experiment [16], in experiment [3], in [4] and in experiment [18] was “inactive” throughout. Further, the Potency entry in [19], in experiment [8], in [9], in experiment [10], in experiment [17] and in experiment [14] was “inactive” each time. In experiment [7], the outcome was inactive. Moreover, the values for the Potency in experiment [11], in [12] and in experiment [13] were 0.174 µM (active), 1.38 µM (active) and 15.5 µM (active), respectively.

As for `CCCCC1C(=O)NC(=O)N(C2CCCCC2)C1=O` (centres undefined), the Potency result in experiment [1], in experiment [2], in experiment [16], in experiment [3], in [5] and in [19] was “inactive” each time. Moreover, the Potency entry in experiment [8], in experiment [9], in experiment [10], in experiment [11], in experiment [13] and in experiment [14] was “inactive” each time. For the same compound, the Potency entry in experiment [15] was “inactive”. In experiment [12], the Potency was 27.5 µM (active).

On to `O=C(O)C(O)C(O)C(=O)O` (centres undefined), for which the Potency entry in [1], in [2], in [16], in [3], in [4] and in experiment [19] was “inactive” each time. The Potency result in experiment [8], in experiment [9] and in experiment [14] was “inactive” each time.

Take `COC1=CC(=O)O[C@@H](/C=C/c2ccc3c(c2)OCO3)C1`: the Potency entry in experiment [1], in [2], in experiment [16], in experiment [3], in experiment [5] and in experiment [8] was “inactive” each time. Further, the Potency result in [9], in experiment [10] and in experiment [14] was “inactive” throughout. In addition, the Potency is 34.1 µM (active) in [11]; 8.56 µM (active) in [12]; 2.71 µM (active) in experiment [17]; 3.41 µM (active) in experiment [13]; 4.81 µM (active) in experiment [15].

For the compound `CCCCOC(=O)CCC(=O)OCCCC`, the Potency result in [1], in [2], in experiment [16], in [3], in [4] and in experiment [19] was “inactive” throughout. Further, the Potency entry in experiment [8], in experiment [9], in experiment [10], in [14] and in experiment [15] was “inactive” throughout. The Potency in [13] was 20 µM (active).

As for `C1CCNCC1`, the Potency entry in experiment [1], in [2], in experiment [3], in experiment [4], in [5] and in experiment [19] was “inactive” each time. Also, the Potency result in experiment [8], in [9], in experiment [10], in experiment [11], in experiment [12] and in experiment [17] was “inactive” in each case. For the same compound, the Potency result in [14] and in experiment [15] was “inactive” throughout. Besides, in experiment [13], the Potency is 36.8 µM (active).
